Five molecules from PubChem BioAssay (NCATS) can be followed below.

Experiment [1] concerns the target ATP-dependent DNA helicase Q1 (Homo sapiens) (UniProt P46063). In words: qHTS Validation Assay for Inhibitors of RecQ-Like Dna Helicase 1 (RECQ1) (AID 2353). Note: potency is the fitted concentration of half-maximal effect. A digest of the protocol: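 50 nM RECQ1T1 preincubated 15 min with compound in Tris pH 8.0 buffer with MgCl2, DTT, Tween-20 and 2.5 ug/ml poly(dI-dC); started with 200 nM TAMRA/BHQ-2 forked duplex and 2 mM ATP. Unwinding read as fluorescence (525/598 nm), two reads 2 h apart.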

Experiment [2] is described as follows: Cytometric Cell-Based qHTS for Inhibitors of the mTORC1 Signaling Pathway in MEF (Tsc2-/-, p53-/-) Cells (AID 2660).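 Note: percent of cells above a phospho-rpS6 to PI ratio cutoff in each well; series mostly up to about 38 µM.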 In short, it runs like this:
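Readout: Alexa-488 phospho-rpS6 (Ser235/236) intensity divided by PI intensity, thresholded against 7.5 nM rapamycin wells and reported as % positive cells. PI cell count served as the viability measure. Compound exposure was 24 hrs at 37 degree Celsius.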

A short description of experiment [3]: High Content Imaging Cell-Based qHTS for Inhibitors of the mTORC1 Signaling Pathway in MEF (Tsc2-/-, p53-/-) Cells (AID 2666).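 Note: percent of cells scored positive for phospho-rpS6 Ser235/236 immunostaining by imaging.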 In short, it runs like this:
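Read-out: % positive cells per well, with thresholds from highest- and lowest-signal wells, based on phospho-rpS6 (Ser235/236) intensity normalized to Hoechst nuclear stain. Cells: Tsc2-/-, p53-/- MEFs carrying empty vector; compound 24 hrs, 37 degree Celsius.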

The nature of experiment [4]: Cytometry Cell-Based qHTS for Inhibitors of the mTORC1 Signaling Pathway in MEF cells (AID 2668).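 Note: Tsc2-/- p53-/- mouse embryonic fibroblasts stably re-expressing wild-type Tsc2; percent cells positive for phospho-rpS6 Ser235/236 relative to propidium iodide stain; series mostly up to about 38 µM.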 A digest of the protocol: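 Tsc2-/-, p53-/- MEFs re-expressing WT Tsc2; cpd 24 hrs, 37 degree Celsius; PFA fix, Alexa-488 p-rpS6 (Ser235/236) Ab 2 hrs RT, PI counterstain; Acumen 488nm scan; p-S6/PI ratio → % positive cells; PI count = viability.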
Experiment [5] can be described thus: Validation screen for small molecules that induce DNA re-replication in MCF 10A normal breast cells (AID 463097). Note: nearly all actives have a fitted effect of over 60% in size. A digest of the protocol: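 Image-based qHTS: normal breast cells are incubated with compound for 48 hr, stained with Hoechst, and scanned for total nuclear fluorescence. Compounds raising the fraction of nuclei with elevated DNA content count as re-replication inducers.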

For experiment [6], the target named is Ubiquitin carboxyl-terminal hydrolase 2 (Homo sapiens) (UniProt O75604). In words: qHTS Validation Assay for Inhibitors of Ubiquitin-specific Protease USP2a Using CHOP2 as the Reporter (AID 463106). In short, it runs like this: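 USP2 core (10nM final) was preincubated with compound for 30min at RT in 20mM Tris-HCl pH 8.0, 2mM CaCl2, 2mM beta-mercaptoethanol, 0.05% CHAPS. Ub-CHOP2 and reporter substrate (25nM each) were added, and fluorescence (Ex 485/Em 531nm) was read after 60min.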
In general terms: Quantitative high-throughput screening tests each substance at several concentrations.

In experiment [7] the target is DNA polymerase III PolC-type (Bacillus subtilis (strain 168)) (UniProt P13267). In words: qHTS Validation Assay for the Inhibitors of DNA Replication in Gram-Positive Bacteria (AID 485295).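 Note: reconstituted holoenzyme with PolC plus beta clamp SSB and primase; PicoGreen fluorescence of double-stranded DNA made on primed circular M13 template; series mostly up to about 57 µM.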 In short, it runs like this:
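First, compound is mixed with the reconstituted replication complex and held at room temperature. Next, circular single-stranded M13Gori with nucleotides starts synthesis. Finally, PicoGreen in EDTA halts the reaction and stains double-stranded product for fluorescence reading.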

Experiment [8] has as its target Tumor susceptibility gene 101 protein (Homo sapiens) (UniProt Q99816). As to the kind of experiment: qHTS Validation Assay for Iinhibitors of HIV-1 Budding by Blocking the Interaction of PTAP/TSG101 (AID 485342; calls by dose curve). A digest of the protocol:
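Binding of a FITC-tagged PTAP-motif peptide (50 nM) to the Tsg101 binding domain (10 uM) is monitored by fluorescence polarization. Compounds are pin-delivered before peptide addition, and incubation runs 20 min at room temperature.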

The nature of experiment [9]: qHTS Validation Assay to Find Inhibitors of Chronic Active B-Cell Receptor Signaling (AID 485345; active = well fitted curve in the direction sought with a large enough effect in the main read-out, with a control signal flat, not every such curve was filed as active). A digest of the protocol: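 TMD8 ABC-DLBCL cells with dox-inducible green luciferase–IκBα fusion and red native luciferase; compounds 46 uM–3 nM, 4 h at 37C with doxycycline in 0.5% FBS IMDM. Green/red ratio normalized to basal and 10 uM MG-132.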
Experiment [10] has as its target Beta-2 adrenergic receptor (Homo sapiens) (UniProt P07550). In words: qHTS validation assay of beta-arrestin-biased ligands of beta2-adrenergic receptor (AID 485366). In short, it runs like this: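 Tango cells (recombinant beta2-AR with recombinant beta-arrestin; recruitment releases tTA driving luciferase) were treated with compounds titrated up to 46 microM for 18 hr at 37 degrees C. Luminescence gave %Activity, and concentration-response curves were curve-classified.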

Experiment [11] has as its target ATP-dependent 6-phosphofructokinase (Trypanosoma brucei brucei) (UniProt O15648). In words: qHTS Validation Assay to Find Inhibitors of T. brucei phosphofructokinase (AID 485368). Note: potency is the fitted concentration of half-maximal effect. A digest of the protocol:
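Compounds (up to 57 uM, titration series) were pinned into substrate buffer, then 1.25 nM PFK added; after 45 min at room temperature, ADP product was quantified by ADP-Glo luminescence and concentration-response curves fitted.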

Experiment [12] can be described thus: Quantitative high throughput screen for delayed death inhibitors of the malarial parasite plastid, 96 hour incubation (AID 488745).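 Note: luciferase-expressing P. falciparum in erythrocytes at 2% hematocrit and 0.1% parasitemia; series mostly up to about 29 µM; nearly all actives have a fitted effect of over 70% in size.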 A digest of the protocol:
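Growth of reporter-bearing P. falciparum in red cells is measured after 96 h with compound, covering two erythrocytic cycles. Luminescence from the integrated luciferase serves as the growth signal.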

Experiment [13] is described as follows: Quantitative high throughput screen for delayed death inhibitors of the malarial parasite plastid, 48 hour incubation (AID 488752). Note: nearly all actives have a fitted effect of over 65% in size. Note: potency is the fitted concentration of half-maximal effect. In short, it runs like this:
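One parasite generation (48 h, 37 C, 5% CO2) of luciferase-reporter P. falciparum in erythrocytes is run with test compound; decreased luminescence indicates inhibited growth.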

Experiment [14] concerns the target Thioredoxin reductase 1, cytoplasmic (Rattus norvegicus) (UniProt O89049). As to the kind of experiment: qHTS Assay for Substrates of Mammalian Selenoprotein Thioredoxin Reductase 1 (TrxR1) (AID 488772).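 Note: NADPH fluorescence in the first read after selenite addition and not the 8 min delta; series mostly up to about 57 µM; a drop in NADPH fluorescence below the no-compound background marks a TrxR1 substrate.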 A digest of the protocol: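 Quantitative HTS in Tris-HCl buffer at pH 7.5 with EDTA and Tween-20, using rat TrxR1, 400 uM NADPH and 400 uM selenite (final). A fall in initial NADPH fluorescence relative to background marked substrate behaviour.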

The target is the same in experiment [15]. In words: qHTS Assay for Inhibitors of Mammalian Selenoprotein Thioredoxin Reductase 1 (TrxR1) (AID 488773). Note: nearly all actives have a fitted effect of over 40% in size. Note: potency is the fitted concentration of half-maximal effect. As to conditions: Potency: inhibition. A digest of the protocol:
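Steps: enzyme (90 nM) plus NADPH (400 uM final), 5 min at ~22 deg C; compound added, 15 min; selenite (400 uM final) added; fluorescence followed for 8 min. Concentration-response curves derived from the normalized delta values.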

Experiment [16] concerns the target Flap endonuclease 1 (Homo sapiens) (UniProt P39748). As to the kind of experiment: qHTS Validation Assay for the Inhibitors of Human Flap endonuclease 1 (FEN1) (AID 488816). In short, it runs like this: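 FEN1, dispensed as a 10 nM reagent, was preincubated with pin-transferred compounds for 15 min at room temperature before substrate was added (50 nM final). Plates were read at 0 and 15 min, and a four-parameter Hill equation was fitted to the concentration-response data.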

In experiment [17] the target is M-phase phosphoprotein 8 (Homo sapiens) (UniProt Q99549). As to the kind of experiment: qHTS Validation Assay for Inhibitors for MPP8 Chromodomain Interactions with Methylated Histone Tails (AID 488949).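 Note: 50 nM MPP8 with 50 nM peptide preformed then compounds added for 30 min; AlphaScreen signal from MPP8 chromodomain bound to biotinylated H3K9me3 peptide; top concentration of the series differs between compounds; nearly all actives have a fitted effect of over 55% in size.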 A digest of the protocol: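 50 nM MPP8 + 50 nM b-H3K9me3 peptide, PBS pH 7.4/0.01% Tween-20, 30 min RT; + cpd 30 min RT; + AlphaScreen donor/Ni-chelate acceptor beads 10 ug/mL final, 30 min dark; luminescence read.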

In experiment [18] the target is Chromobox protein homolog 1 (Homo sapiens) (UniProt P83916). In words: qHTS Validation Assay for Inhibitors of HP1-beta Chromodomain Interactions with Methylated Histone Tails (AID 488953). Note: nearly all actives have a fitted effect of over 50% in size. Note: potency is the fitted concentration of half-maximal effect. In short, it runs like this: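 Measured as loss of AlphaScreen luminescence from streptavidin donor and nickel acceptor beads (10 ug/mL final) bridging HP1-beta and biotin-H3(1-18)K9me3, each 50 nM. Compounds met the preassembled complex for 30 min at RT.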

Experiment [19] has as its target Methanococcus maripaludis chaperonin (MmCpn) (UniProt Q6LX38). As to the kind of experiment: High-Throughput Screening for Modulators of Cytosolic Chaperonin Activity: MmCpn Primary Screen (AID 488978). Note: potency is the fitted concentration of half-maximal effect. In short, it runs like this:
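Steps: chaperonin 50 nM final; add compound, 5 min RT; start with ATP, 30 uM final; hold 10 min at 37C; add ADP Transcreener HTRF reagent, 5 min; read ex 320, em 590 and 665 nm.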

Experiment [20] addresses RecQ-like DNA helicase BLM (Homo sapiens) (UniProt P54132). In words: qHTS Validation Assay for Inhibitors of Bloom's syndrome helicase (BLM) (AID 2364). A digest of the protocol:
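BLM 50 nM in 25 mM Tris-HCl pH 8.0, 5 mM NaCl, 2 mM MgCl2, 1 mM DTT, 0.01% Tween-20, 2.5 ug/ml poly(dI-dC); 15 min cpd preinc, RT. Start: 200 nM forked DNA + 2 mM ATP (final). TAMRA read, 2 reads 2 h apart.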

Inconclusive results are not listed. Activity calls are given as the source filed them. Unless noted, calls come from the whole dose curve; as a rule, active = well fitted curve in the direction sought with a large enough effect; inconclusive = small, poorly fitted or top-dose-only effect, or another doubt; inactive = no such curve, though single readings can be large; an effect the other way counts as inactive or inconclusive.

Sequence of Chromobox protein homolog 1 (Homo sapiens) (P83916 whole entry, looked up): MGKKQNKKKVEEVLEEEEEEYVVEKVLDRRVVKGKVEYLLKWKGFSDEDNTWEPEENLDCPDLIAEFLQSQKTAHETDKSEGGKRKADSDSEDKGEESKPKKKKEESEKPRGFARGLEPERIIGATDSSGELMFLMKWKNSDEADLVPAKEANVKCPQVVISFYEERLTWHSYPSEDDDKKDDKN
Sequence of RecQ-like DNA helicase BLM (Homo sapiens) (P54132 whole entry, looked up): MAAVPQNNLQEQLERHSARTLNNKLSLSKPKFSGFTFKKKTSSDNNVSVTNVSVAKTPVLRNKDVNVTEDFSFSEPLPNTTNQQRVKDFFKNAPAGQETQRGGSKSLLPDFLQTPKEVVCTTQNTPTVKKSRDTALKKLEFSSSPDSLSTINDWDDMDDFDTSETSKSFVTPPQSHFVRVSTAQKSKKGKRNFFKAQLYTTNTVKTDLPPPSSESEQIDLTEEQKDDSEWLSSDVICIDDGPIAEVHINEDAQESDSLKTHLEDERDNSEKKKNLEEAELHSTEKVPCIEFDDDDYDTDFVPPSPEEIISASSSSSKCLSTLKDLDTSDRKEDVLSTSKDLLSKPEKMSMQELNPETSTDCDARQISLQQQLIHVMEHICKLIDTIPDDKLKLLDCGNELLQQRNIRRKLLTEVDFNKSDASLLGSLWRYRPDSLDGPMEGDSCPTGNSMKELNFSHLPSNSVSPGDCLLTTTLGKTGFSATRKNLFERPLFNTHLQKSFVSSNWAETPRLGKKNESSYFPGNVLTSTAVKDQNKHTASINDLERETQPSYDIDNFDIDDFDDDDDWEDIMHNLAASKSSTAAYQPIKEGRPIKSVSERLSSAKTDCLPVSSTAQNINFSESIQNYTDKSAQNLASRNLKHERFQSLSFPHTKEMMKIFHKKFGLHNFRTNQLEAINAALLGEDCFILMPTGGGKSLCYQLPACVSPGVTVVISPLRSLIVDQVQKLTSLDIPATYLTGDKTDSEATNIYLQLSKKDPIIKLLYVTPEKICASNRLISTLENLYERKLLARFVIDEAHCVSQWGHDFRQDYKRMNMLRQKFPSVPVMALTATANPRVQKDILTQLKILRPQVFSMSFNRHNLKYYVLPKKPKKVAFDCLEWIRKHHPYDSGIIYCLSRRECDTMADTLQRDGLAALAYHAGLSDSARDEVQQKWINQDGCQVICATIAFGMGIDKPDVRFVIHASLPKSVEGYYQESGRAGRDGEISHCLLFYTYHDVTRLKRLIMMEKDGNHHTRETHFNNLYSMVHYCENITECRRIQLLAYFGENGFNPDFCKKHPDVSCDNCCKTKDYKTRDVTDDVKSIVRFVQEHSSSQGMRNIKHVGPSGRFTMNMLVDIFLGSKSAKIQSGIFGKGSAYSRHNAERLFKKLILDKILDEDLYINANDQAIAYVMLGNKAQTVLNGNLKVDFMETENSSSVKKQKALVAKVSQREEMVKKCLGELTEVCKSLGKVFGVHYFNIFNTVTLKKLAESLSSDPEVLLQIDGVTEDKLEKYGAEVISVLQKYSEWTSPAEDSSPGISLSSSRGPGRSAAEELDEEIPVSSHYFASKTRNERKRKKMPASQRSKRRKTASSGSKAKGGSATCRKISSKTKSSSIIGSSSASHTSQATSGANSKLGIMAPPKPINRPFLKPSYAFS
Sequence of ATP-dependent 6-phosphofructokinase (Trypanosoma brucei brucei) (O15648 whole entry, looked up): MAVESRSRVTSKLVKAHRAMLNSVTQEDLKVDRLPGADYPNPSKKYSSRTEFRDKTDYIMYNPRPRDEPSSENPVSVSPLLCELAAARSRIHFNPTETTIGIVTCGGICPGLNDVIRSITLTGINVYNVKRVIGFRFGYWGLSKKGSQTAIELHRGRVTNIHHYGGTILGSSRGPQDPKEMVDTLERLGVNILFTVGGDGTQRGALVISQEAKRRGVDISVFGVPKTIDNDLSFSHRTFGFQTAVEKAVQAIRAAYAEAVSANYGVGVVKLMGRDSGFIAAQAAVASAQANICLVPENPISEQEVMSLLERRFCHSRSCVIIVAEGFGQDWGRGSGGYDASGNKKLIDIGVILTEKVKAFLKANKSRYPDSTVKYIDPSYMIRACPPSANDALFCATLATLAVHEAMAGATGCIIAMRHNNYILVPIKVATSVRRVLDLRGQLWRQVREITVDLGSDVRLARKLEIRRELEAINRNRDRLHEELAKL
Sequence of Methanococcus maripaludis chaperonin (MmCpn) (Q6LX38 1-543): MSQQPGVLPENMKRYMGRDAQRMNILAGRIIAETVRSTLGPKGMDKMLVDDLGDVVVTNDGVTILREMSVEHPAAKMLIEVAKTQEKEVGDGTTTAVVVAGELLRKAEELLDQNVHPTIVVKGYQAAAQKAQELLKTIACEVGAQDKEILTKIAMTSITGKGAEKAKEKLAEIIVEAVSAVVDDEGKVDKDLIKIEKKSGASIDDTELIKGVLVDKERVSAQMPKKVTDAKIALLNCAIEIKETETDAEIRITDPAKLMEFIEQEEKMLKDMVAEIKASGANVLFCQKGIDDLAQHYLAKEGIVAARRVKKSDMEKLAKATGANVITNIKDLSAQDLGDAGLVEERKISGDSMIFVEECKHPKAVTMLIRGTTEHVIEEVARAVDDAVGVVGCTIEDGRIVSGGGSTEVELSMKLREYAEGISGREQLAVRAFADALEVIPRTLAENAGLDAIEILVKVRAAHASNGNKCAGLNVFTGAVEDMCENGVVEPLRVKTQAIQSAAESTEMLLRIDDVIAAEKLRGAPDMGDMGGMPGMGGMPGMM
Sequence of DNA polymerase III PolC-type (Bacillus subtilis (strain 168)) (P13267 whole entry, looked up): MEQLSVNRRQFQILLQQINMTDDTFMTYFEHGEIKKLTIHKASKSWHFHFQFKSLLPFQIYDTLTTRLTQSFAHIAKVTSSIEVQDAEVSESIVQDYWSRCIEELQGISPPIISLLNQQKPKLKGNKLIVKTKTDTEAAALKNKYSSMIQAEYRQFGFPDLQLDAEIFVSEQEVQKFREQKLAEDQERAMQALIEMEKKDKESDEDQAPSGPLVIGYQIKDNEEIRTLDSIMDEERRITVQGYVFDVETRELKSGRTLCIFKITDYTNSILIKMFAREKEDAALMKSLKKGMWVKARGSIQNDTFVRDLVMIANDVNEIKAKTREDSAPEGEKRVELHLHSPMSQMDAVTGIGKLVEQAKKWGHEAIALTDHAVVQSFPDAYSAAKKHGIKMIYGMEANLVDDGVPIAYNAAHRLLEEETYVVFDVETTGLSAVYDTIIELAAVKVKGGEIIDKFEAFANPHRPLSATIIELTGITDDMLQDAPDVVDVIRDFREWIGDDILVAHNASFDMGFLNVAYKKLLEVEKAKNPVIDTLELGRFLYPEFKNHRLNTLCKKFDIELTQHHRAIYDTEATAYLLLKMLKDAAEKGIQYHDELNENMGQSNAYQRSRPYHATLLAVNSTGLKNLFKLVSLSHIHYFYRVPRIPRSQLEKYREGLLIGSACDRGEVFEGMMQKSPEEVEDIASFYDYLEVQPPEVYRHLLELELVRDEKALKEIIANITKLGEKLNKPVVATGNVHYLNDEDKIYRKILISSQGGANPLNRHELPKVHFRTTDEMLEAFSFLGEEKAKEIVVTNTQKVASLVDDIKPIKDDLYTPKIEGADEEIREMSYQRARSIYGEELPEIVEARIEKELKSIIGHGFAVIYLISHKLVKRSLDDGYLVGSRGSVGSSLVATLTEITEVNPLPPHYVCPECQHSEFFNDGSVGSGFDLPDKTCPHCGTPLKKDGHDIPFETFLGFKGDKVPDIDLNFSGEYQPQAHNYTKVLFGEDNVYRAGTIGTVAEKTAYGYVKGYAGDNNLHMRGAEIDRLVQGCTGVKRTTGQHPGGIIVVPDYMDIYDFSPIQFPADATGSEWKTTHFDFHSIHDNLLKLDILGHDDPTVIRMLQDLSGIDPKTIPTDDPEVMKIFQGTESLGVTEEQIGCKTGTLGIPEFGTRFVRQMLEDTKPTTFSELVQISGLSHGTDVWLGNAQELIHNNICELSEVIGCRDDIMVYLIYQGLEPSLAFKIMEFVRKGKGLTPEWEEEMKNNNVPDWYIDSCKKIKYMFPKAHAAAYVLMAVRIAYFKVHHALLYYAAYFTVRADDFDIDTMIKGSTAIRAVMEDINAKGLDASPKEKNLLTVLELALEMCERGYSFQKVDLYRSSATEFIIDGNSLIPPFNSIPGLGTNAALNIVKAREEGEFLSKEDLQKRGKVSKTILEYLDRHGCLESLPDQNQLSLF
Sequence of Tumor susceptibility gene 101 protein (Homo sapiens) (Q99816 whole entry, looked up, the tested form may be a part): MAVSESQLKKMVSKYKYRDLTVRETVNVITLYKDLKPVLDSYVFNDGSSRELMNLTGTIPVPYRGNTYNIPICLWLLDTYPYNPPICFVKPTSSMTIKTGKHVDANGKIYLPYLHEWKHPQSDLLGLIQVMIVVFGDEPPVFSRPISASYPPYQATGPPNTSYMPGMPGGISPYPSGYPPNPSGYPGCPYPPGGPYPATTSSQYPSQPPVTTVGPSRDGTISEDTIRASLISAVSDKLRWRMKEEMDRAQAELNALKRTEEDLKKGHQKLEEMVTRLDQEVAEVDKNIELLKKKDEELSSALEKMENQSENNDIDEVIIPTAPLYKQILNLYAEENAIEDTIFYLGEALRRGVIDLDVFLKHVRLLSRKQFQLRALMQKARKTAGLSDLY
Sequence of Thioredoxin reductase 1, cytoplasmic (Rattus norvegicus) (O89049 whole entry, looked up): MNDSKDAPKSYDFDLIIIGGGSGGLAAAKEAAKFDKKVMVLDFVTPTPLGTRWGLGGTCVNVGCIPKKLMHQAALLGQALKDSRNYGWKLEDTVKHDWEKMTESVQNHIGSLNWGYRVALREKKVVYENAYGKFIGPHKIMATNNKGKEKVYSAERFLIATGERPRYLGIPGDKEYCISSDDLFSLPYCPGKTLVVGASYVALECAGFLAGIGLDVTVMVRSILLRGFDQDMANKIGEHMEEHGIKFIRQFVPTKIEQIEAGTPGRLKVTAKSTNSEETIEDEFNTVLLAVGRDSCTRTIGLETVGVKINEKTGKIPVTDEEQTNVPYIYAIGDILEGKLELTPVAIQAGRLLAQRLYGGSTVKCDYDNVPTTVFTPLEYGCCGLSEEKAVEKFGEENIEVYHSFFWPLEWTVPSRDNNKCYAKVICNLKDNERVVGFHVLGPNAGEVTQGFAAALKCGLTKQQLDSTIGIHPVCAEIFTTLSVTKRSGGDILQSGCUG

For the molecule `CC(C)(C)c1onc(OCP(=O)(O)O)c1CC(N)C(=O)O` (configuration not stated), the Potency entry in experiment [1], in [2], in experiment [3], in experiment [4], in [11] and in experiment [12] was “inactive” each time. The Potency result in [13], in experiment [15], in experiment [16], in experiment [17], in experiment [18] and in experiment [19] was “inactive” in each case. In addition, the molecule was called inactive in experiment [5], in experiment [6], in experiment [7], in [8], in [9] and in [10]. Moreover, the molecule was classed as inactive in experiment [14].
As to `CC(CN(C)C)CN1c2ccccc2CCc2ccccc21` (configuration not stated), the Potency result in experiment [1], in experiment [2], in experiment [3], in experiment [4], in [11] and in experiment [15] was “inactive” in each case. For the same molecule, the Potency result in [16], in [17] and in [19] was “inactive” in each case. Further, the call in experiment [20], in experiment [5], in experiment [6], in experiment [7], in experiment [8] and in experiment [9] was inactive. The outcome in experiment [10] and in experiment [14] was inactive. Besides, the Potency in [18] was 28.2 µM (active).
As for `CNCCCC1c2ccccc2C=Cc2ccccc21`, the Potency entry in experiment [1], in [2], in experiment [3], in [4], in experiment [12] and in experiment [15] was “inactive” throughout. Besides, the Potency entry in experiment [17] and in experiment [18] was “inactive” throughout. Besides, the molecule was called inactive in experiment [20], in experiment [5], in experiment [6], in experiment [7], in experiment [8] and in experiment [9]. Besides, the result in experiment [10] and in [14] was inactive. Moreover, the Potency in experiment [13] is 14.7 µM (active).
On to `CC(=O)OCC(=O)[C@@]1(O)CC[C@H]2[C@@H]3CCC4=CC(=O)CC[C@]4(C)[C@H]3C(=O)C[C@@]21C`, for which the Potency result in experiment [1], in experiment [2], in [3], in experiment [4], in experiment [11] and in experiment [12] was “inactive” in each case. Further, the Potency entry in experiment [13], in [15], in experiment [16], in experiment [17], in [18] and in [19] was “inactive” each time. The result in [5], in experiment [6], in [7], in experiment [8], in experiment [9] and in experiment [10] was inactive. For the same molecule, in [14], the molecule was classed as inactive.
`C=Cc1c(C)c2cc3[nH]c(cc4nc(cc5nc(cc1[nH]2)C(C)=C5CCC(=O)O)C(CCC(=O)O)=C4C)c(C)c3C=C`: the Potency in experiment [1] was 11.2 µM (active); in experiment [11] it was 19 µM (active); in experiment [15], 13.4 µM (active); in experiment [19] it was 31.6 µM (active). Besides, the molecule was classed as inactive in experiment [20], in experiment [5], in [7], in [8], in experiment [9] and in [10]. Moreover, in experiment [14], the molecule was called inactive. Also, the Potency entry in experiment [2], in experiment [3], in experiment [4], in [12], in [13] and in experiment [16] was “inactive” throughout. The Potency entry in experiment [17] and in [18] was “inactive” each time.
